Source: PubChem BioAssay (NCI)
This is part of a sample that, as a whole, favours compounds with a hit. Of some 83,000 tested, about 20% had one in any assay.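 Growth was measured after 48 h exposure to one concentration of compound in 96-well plates. Values under 10 count as active.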 Activity calls are given as the source filed them.

Columns and labels:
Assay in all cases: NCI-60 one-dose screen, 48 h (100 = growth as untreated, 0 = no growth, -100 = all killed)
Settings in all cases: 10 µM unless noted
DU-145 prostate = tested on: DU-145 prostate
K-562 leukemia = tested on: K-562 leukemia
MALME-3M melanoma = tested on: MALME-3M melanoma
MDA-MB-231 breast = tested on: MDA-MB-231 breast
SF-268 CNS = tested on: SF-268 CNS
SF-295 CNS = tested on: SF-295 CNS
SF-539 CNS = tested on: SF-539 CNS
UACC-257 melanoma = tested on: UACC-257 melanoma
M14 melanoma = tested on: M14 melanoma
HCT-15 colon = tested on: HCT-15 colon
HT29 colon = tested on: HT29 colon
SNB-75 CNS = tested on: SNB-75 CNS
SNB-19 CNS = tested on: SNB-19 CNS
U251 CNS = tested on: U251 CNS
PC-3 prostate = tested on: PC-3 prostate
SK-MEL-5 melanoma = tested on: SK-MEL-5 melanoma
UACC-62 melanoma = tested on: UACC-62 melanoma
LOX IMVI melanoma = tested on: LOX IMVI melanoma
SK-MEL-28 melanoma = tested on: SK-MEL-28 melanoma

Measured: growth

CC(C)(C)CC(C)(C)Nc1c(-c2ccc(C(F)(F)F)cc2)nc2cnccn12
inactive: DU-145 prostate 93% | K-562 leukemia 65.6% | MALME-3M melanoma 103% | MDA-MB-231 breast 86% | SF-268 CNS 88.8% | SF-295 CNS 86.3% | SF-539 CNS 86% | UACC-257 melanoma 98.7% | HCT-15 colon 73.8% | HT29 colon 57.4% | SNB-75 CNS 81.1% | SNB-19 CNS 91.8% | U251 CNS 93% | PC-3 prostate 68.5% | SK-MEL-5 melanoma 90% | UACC-62 melanoma 72.9% | LOX IMVI melanoma 97.6% | SK-MEL-28 melanoma 93.9%
active: M14 melanoma -54.1%

COc1ccncc1C#Cc1cncc(C(=O)Nc2ccc(CN3CCN(C)CC3)c(C(F)(F)F)c2)c1
active: K-562 leukemia 5.84% | MALME-3M melanoma -28% | MDA-MB-231 breast 9.91% | SF-539 CNS 1.56% | M14 melanoma -3.19% | LOX IMVI melanoma -6.87%
inactive: DU-145 prostate 35.4% | SF-268 CNS 39.8% | SF-295 CNS 49.7% | UACC-257 melanoma 46.5% | HCT-15 colon 16.9% | HT29 colon 15.2% | SNB-75 CNS 65.7% | SNB-19 CNS 70.1% | U251 CNS 62% | PC-3 prostate 42.4% | SK-MEL-5 melanoma 34.2% | UACC-62 melanoma 26.4% | SK-MEL-28 melanoma 18.2%

COc1cc2nc(-c3ccc(-c4nn[nH]n4)cc3)[nH]c(=O)c2cc1OC
inactive: DU-145 prostate 114% | K-562 leukemia 109% | MALME-3M melanoma 215% | MDA-MB-231 breast 119% | SF-268 CNS 99.9% | SF-295 CNS 122% | SF-539 CNS 99.5% | UACC-257 melanoma 122% | M14 melanoma 102% | HCT-15 colon 106% | HT29 colon 110% | SNB-75 CNS 106% | SNB-19 CNS 94.3% | U251 CNS 105% | PC-3 prostate 131% | SK-MEL-5 melanoma 102% | UACC-62 melanoma 105% | LOX IMVI melanoma 97.3% | SK-MEL-28 melanoma 128%

Cc1c([N+](=O)[O-])cc(C(C)(C)C)cc1[N+](=O)[O-]
inactive: DU-145 prostate 107% | K-562 leukemia 112% | MALME-3M melanoma 118% | MDA-MB-231 breast 107% | SF-268 CNS 93.3% | SF-295 CNS 97.6% | SF-539 CNS 104% | UACC-257 melanoma 85.4% | M14 melanoma 107% | HCT-15 colon 105% | HT29 colon 87.2% | SNB-75 CNS 89.4% | SNB-19 CNS 102% | U251 CNS 95.4% | PC-3 prostate 95.3% | SK-MEL-5 melanoma 99.7% | UACC-62 melanoma 103% | LOX IMVI melanoma 97.2% | SK-MEL-28 melanoma 99.2%

FC(F)(F)c1cccc(Oc2ccc(Nc3ncnc4ccc(OCCCN5CCOCC5)cc34)cc2Cl)c1
active: K-562 leukemia 1.77% | MALME-3M melanoma -4.17% | M14 melanoma -36% | HCT-15 colon -40.4% | HT29 colon 5% | LOX IMVI melanoma -36%
inactive: DU-145 prostate 43% | MDA-MB-231 breast 22.4% | SF-268 CNS 55.6% | SF-295 CNS 25.7% | SF-539 CNS 60.8% | UACC-257 melanoma 40.1% | SNB-75 CNS 75.2% | SNB-19 CNS 61.1% | U251 CNS 40.3% | PC-3 prostate 49.1% | SK-MEL-5 melanoma 59.2% | UACC-62 melanoma 76.1% | SK-MEL-28 melanoma 21.3%

O=C(N/N=C/c1cccnc1)c1ccccc1Nc1cccc(C(F)(F)F)c1
inactive: DU-145 prostate 91.1% | K-562 leukemia 41.5% | MALME-3M melanoma 65% | MDA-MB-231 breast 118% | SF-268 CNS 76.6% | SF-295 CNS 64.7% | SF-539 CNS 96.7% | UACC-257 melanoma 75.3% | M14 melanoma 73% | HCT-15 colon 71.7% | HT29 colon 91.7% | SNB-75 CNS 83% | SNB-19 CNS 84.8% | U251 CNS 92.1% | PC-3 prostate 88.8% | SK-MEL-5 melanoma 74.3% | UACC-62 melanoma 102% | LOX IMVI melanoma 78.6% | SK-MEL-28 melanoma 85.5%

CN1CCN(CCCOc2ccc3ncnc(Nc4ccc(Oc5cccc(C(F)(F)F)c5)c(Cl)c4)c3c2)CC1
inactive: SF-268 CNS 28.1% | SNB-19 CNS 41.7%
active: DU-145 prostate -8.56% | K-562 leukemia -13.1% | MALME-3M melanoma -90.2% | MDA-MB-231 breast -74.6% | SF-295 CNS -64.7% | SF-539 CNS -89.3% | UACC-257 melanoma -53.5% | M14 melanoma -62.8% | HCT-15 colon -55.7% | HT29 colon -26.9% | SNB-75 CNS -21.1% | U251 CNS -11% | PC-3 prostate 7.28% | SK-MEL-5 melanoma -96.8% | UACC-62 melanoma -75.7% | LOX IMVI melanoma -87.7% | SK-MEL-28 melanoma -93.2%

CCCCCCCCCCCCCCCC(=O)OC[C@@]1(O)C[C@@]23CC[C@@H]4C(C)(C)CCC[C@@]4(C)[C@@H]2CC[C@H]1C3
active: M14 melanoma -51.8%
inactive: DU-145 prostate 108% | K-562 leukemia 59.3% | MALME-3M melanoma 112% | MDA-MB-231 breast 96% | SF-268 CNS 110% | SF-295 CNS 111% | SF-539 CNS 108% | UACC-257 melanoma 104% | HCT-15 colon 97.9% | HT29 colon 92.2% | SNB-75 CNS 112% | SNB-19 CNS 102% | U251 CNS 95.8% | PC-3 prostate 94.8% | SK-MEL-5 melanoma 98.3% | UACC-62 melanoma 85.8% | LOX IMVI melanoma 93.4% | SK-MEL-28 melanoma 121%

Cc1ccc2[nH]c(=S)n(-c3ccc(S(=O)(=O)Nc4ccc(Cl)nn4)cc3)c(=O)c2c1
inactive: DU-145 prostate 109% | K-562 leukemia 102% | MALME-3M melanoma 101% | MDA-MB-231 breast 101% | SF-268 CNS 101% | SF-295 CNS 104% | SF-539 CNS 95.6% | UACC-257 melanoma 99.7% | HCT-15 colon 101% | HT29 colon 103% | SNB-75 CNS 97.8% | SNB-19 CNS 97.5% | U251 CNS 100% | PC-3 prostate 103% | SK-MEL-5 melanoma 101% | UACC-62 melanoma 98.5% | LOX IMVI melanoma 100% | SK-MEL-28 melanoma 108%
active: M14 melanoma -69.5%

C/C(=C(/c1ccccc1)c1ccc(OCC(O)CN2CCOCC2)cc1)c1ccccc1 (stereo not drawn)
active: M14 melanoma -45.1%
inactive: DU-145 prostate 98.1% | K-562 leukemia 19.7% | MALME-3M melanoma 75.3% | MDA-MB-231 breast 104% | SF-268 CNS 104% | SF-295 CNS 108% | SF-539 CNS 74.2% | UACC-257 melanoma 93.4% | HCT-15 colon 53.8% | HT29 colon 13.1% | SNB-75 CNS 91.4% | SNB-19 CNS 102% | U251 CNS 81.1% | PC-3 prostate 71.8% | SK-MEL-5 melanoma 87.1% | LOX IMVI melanoma 87.9% | SK-MEL-28 melanoma 90%

Cn1c(COC(=O)NCCn2ccnc2)nc2c(N3CCOCC3)nc(-c3ccccc3)nc21
active: DU-145 prostate -89.9% | K-562 leukemia 4.31% | MALME-3M melanoma -93.9% | MDA-MB-231 breast -90.6% | SF-268 CNS -61.6% | SF-539 CNS -99.6% | UACC-257 melanoma -56.7% | M14 melanoma -72.5% | HCT-15 colon -51.3% | HT29 colon -12.1% | SNB-75 CNS -89.9% | SNB-19 CNS 8.21% | U251 CNS -61% | PC-3 prostate -74.7% | SK-MEL-5 melanoma -96% | UACC-62 melanoma -93.9% | LOX IMVI melanoma -88.9% | SK-MEL-28 melanoma -98.8%
inactive: SF-295 CNS 18%
